{"source": "paper PMC5540273", "about": "(PLoS ONE, 2017);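 also: KINOMEscan kinase panel screen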", "data": [{"system": "DAPK1", "conditions": "concentration: 1 μM, replicates: in singlicate; n = 1", "units": {"%Inh": "%"}, "values": [{"smiles": "COc1ccc(NC(=O)Nc2ccc(C)c(-c3ccc(C(=O)Nc4ccncc4)cc3)c2)cc1", "note": "[GSK1398475]", "%Inh": 5}, {"smiles": "Clc1ccc(-c2cc(-c3c[nH]nc3-c3ccccn3)ccn2)cc1", "note": "[GW681251]", "%Inh": 0}, {"smiles": "CC(C)(C)OC(=O)NC1CCCN(c2cc(-c3ccc4c(N)n[nH]c4c3)nc(N)n2)C1", "note": "(stereo not drawn) [GSK2286096]", "%Inh": 18}, {"smiles": "CSc1ccc(NC2=C(c3ccccc3Cl)C(=O)NC2=O)cc1", "note": "[SB-342411]", "%Inh": 30}, {"smiles": "COC(=O)c1cccc(NC(=O)NCCNc2ccnc(Nc3ccc(F)cc3)n2)c1", "note": "[GSK1379883]", "%Inh": 0}, {"smiles": "Fc1cccc(COc2ccc(Nc3ncnc4sc(-c5ccc[nH]5)cc34)cc2Cl)c1", "note": "[GW707818]", "%Inh": 28}, {"smiles": "c1ccc(-c2ccc3c(-c4ccnc(Nc5ccc6c(c5)OCCO6)n4)cnn3n2)cc1", "note": "[GW818941]", "%Inh": 0}, {"smiles": "Fc1cccc(COc2ccc(Nc3ncnc4cc[nH]c34)cc2Cl)c1", "%Inh": 20}, {"smiles": "COc1cc2c(Nc3cccc(NC(=O)c4ccccc4)c3)ncnc2cc1OCCCN1CCOCC1", "note": "[GSK223810]", "%Inh": 0}, {"smiles": "COc1ccc(NC(=O)c2ccc(-c3cc(-c4nnc(C)o4)ccc3C)cc2)cc1", "note": "[GW595885]", "%Inh": 0}, {"smiles": "Cl.Fc1ccccc1COc1ccc(Nc2ncnc3ccc(-c4nnc(C(F)(F)F)o4)cc23)cc1Cl", "note": "[GW424170]", "%Inh": 0}, {"smiles": "CNc1nccc(-c2c(-c3ccc(F)cc3)ncn2CCCN2CCOCC2)n1", "note": "[SB-222516]", "%Inh": 0}, {"smiles": "Cc1cc(N2CCC(NS(=O)(=O)c3ccc(F)cc3)CC2)nc(Nc2cccc(C#N)c2)n1.O=C(O)C(F)(F)F", "note": "[GSK1653537]", "%Inh": 0}, {"smiles": "Cn1ccc2ncnc(Oc3ccc(NC(=O)Nc4cccnc4)c(Cl)c3)c21", "%Inh": 7}, {"smiles": "O=C(c1ccc(-c2cc(-c3c[nH]nc3-c3ccccn3)ccn2)cc1)N1CCCC1", "note": "[GW792479]", "%Inh": 0}, {"smiles": "Nc1nc(-c2ccc3c(N)n[nH]c3c2)cc(N2CCC[C@@H](C(=O)Nc3ccccc3)C2)n1.O=C(O)C(F)(F)F.O=C(O)C(F)(F)F", "note": "[GSK2288359]", "%Inh": 7}, {"smiles": "Cl.Cl.c1ccc(-c2cc3ccncc3cc2OC2CCNCC2)cc1", "note": "[GSK1122999]", "%Inh": 93.5}, {"smiles": "Fc1ccc(-c2ncn(CCCNCc3ccccc3)c2-c2ccncc2)cc1", "%Inh": 23}, {"smiles": "CCn1c(-c2ccncc2)nc2cnccc21", "note": "[SB-735216]", "%Inh": 1}, {"smiles": "C[C@H]1CC[C@@H](C(=O)Nc2ccccc2)CN1c1cc(-c2ccc3c(N)n[nH]c3c2)nc(N)n1", "note": "[GSK2283293]", "%Inh": 7}, {"smiles": "NC(=O)c1sc(-n2cnc3ccccc32)cc1OCc1ccccc1F", "note": "[GSK1024306]", "%Inh": 3}, {"smiles": "Cl.Cn1ccc(-c2cccc(Nc3ccnc4cc(-c5nccs5)ccc34)c2)n1", "note": "[GW525701]", "%Inh": 17}, {"smiles": "FC(F)(F)c1cc(Nc2nccc(-c3c(-c4ccc(Cl)cc4)nn4ncccc34)n2)ccc1Cl", "note": "[GW829351]", "%Inh": 0}, {"smiles": "N#Cc1ccc(Oc2ccc(Nc3ncnc4cc[nH]c34)cc2Cl)cc1", "%Inh": 30}, {"smiles": "OCCOCCn1ccc2ncnc(Nc3ccc(Oc4cccc(Cl)c4)c(Cl)c3)c21", "%Inh": 0}, {"smiles": "Fc1cccc(COc2ccc(Nc3ncnc4nn5ccccc5c34)cc2Cl)c1", "note": "[GW689066]", "%Inh": 0}, {"smiles": "Nc1nc(-c2ccccn2)c(-c2ccnc3ccccc23)s1", "note": "[GW548057]", "%Inh": 11}, {"smiles": "CCCc1ccc(S(=O)(=O)NC2CCN(c3ccnc(Nc4ccc(OC)cc4)n3)C2)cc1", "note": "(stereo not drawn) [GSK1379737]", "%Inh": 0}, {"smiles": "Cc1ccc(O)cc1Nc1cc(C(F)(F)F)nc2ccc(-c3ccncc3)cc12", "note": "[GW630823]", "%Inh": 16}, {"smiles": "CNc1nccc(-c2c(-c3ccc(F)cc3)ncn2C2CCN(C)CC2)n1", "note": "[SB-222903]", "%Inh": 0}, {"smiles": "Nc1nc(-c2cccnc2)c(-c2ccnc3ccccc23)s1", "note": "[GW684083]", "%Inh": 0}, {"smiles": "O=C(Nc1ccccc1)Nc1ccc(Oc2ccc3nccn3n2)cc1", "%Inh": 0}, {"smiles": "CC(C)(C)c1ccc(-n2cnc3c(N)ncnc32)cc1", "note": "[SKF-97263]", "%Inh": 0}, {"smiles": "Cc1ccc(NC(=O)c2cccc(C#N)c2)cc1-c1ccc(C(=O)Nc2ccncc2)cc1", "note": "[GSK1398463]", "%Inh": 0}, {"smiles": "Cc1ccc(C)c(NC(=O)NCCNc2ccnc(Nc3ccc(F)cc3)n2)c1", "note": "[GSK1379878]", "%Inh": 0}, {"smiles": "Nc1nccc2scc(-c3ccc4c(c3)CCN4C(=O)Cc3cc(F)ccc3F)c12", "note": "[GSK2587663]", "%Inh": 27}]}, {"system": "DAPK2", "conditions": "concentration: 1 μM, replicates: in singlicate; n = 1", "units": {"%Inh": "%"}, "values": [{"smiles": "COc1ccc(NC(=O)Nc2ccc(C)c(-c3ccc(C(=O)Nc4ccncc4)cc3)c2)cc1", "note": "[GSK1398475]", "%Inh": 0}, {"smiles": "Clc1ccc(-c2cc(-c3c[nH]nc3-c3ccccn3)ccn2)cc1", "note": "[GW681251]", "%Inh": 0}, {"smiles": "CC(C)(C)OC(=O)NC1CCCN(c2cc(-c3ccc4c(N)n[nH]c4c3)nc(N)n2)C1", "note": "(stereo not drawn) [GSK2286096]", "%Inh": 0}, {"smiles": "CSc1ccc(NC2=C(c3ccccc3Cl)C(=O)NC2=O)cc1", "note": "[SB-342411]", "%Inh": 16}, {"smiles": "COC(=O)c1cccc(NC(=O)NCCNc2ccnc(Nc3ccc(F)cc3)n2)c1", "note": "[GSK1379883]", "%Inh": 0}, {"smiles": "Fc1cccc(COc2ccc(Nc3ncnc4sc(-c5ccc[nH]5)cc34)cc2Cl)c1", "note": "[GW707818]", "%Inh": 0}, {"smiles": "c1ccc(-c2ccc3c(-c4ccnc(Nc5ccc6c(c5)OCCO6)n4)cnn3n2)cc1", "note": "[GW818941]", "%Inh": 0}, {"smiles": "Fc1cccc(COc2ccc(Nc3ncnc4cc[nH]c34)cc2Cl)c1", "%Inh": 45}, {"smiles": "COc1cc2c(Nc3cccc(NC(=O)c4ccccc4)c3)ncnc2cc1OCCCN1CCOCC1", "note": "[GSK223810]", "%Inh": 15}, {"smiles": "COc1ccc(NC(=O)c2ccc(-c3cc(-c4nnc(C)o4)ccc3C)cc2)cc1", "note": "[GW595885]", "%Inh": 0}, {"smiles": "Cl.Fc1ccccc1COc1ccc(Nc2ncnc3ccc(-c4nnc(C(F)(F)F)o4)cc23)cc1Cl", "note": "[GW424170]", "%Inh": 0}, {"smiles": "CNc1nccc(-c2c(-c3ccc(F)cc3)ncn2CCCN2CCOCC2)n1", "note": "[SB-222516]", "%Inh": 0}, {"smiles": "Cc1cc(N2CCC(NS(=O)(=O)c3ccc(F)cc3)CC2)nc(Nc2cccc(C#N)c2)n1.O=C(O)C(F)(F)F", "note": "[GSK1653537]", "%Inh": 0}, {"smiles": "Cn1ccc2ncnc(Oc3ccc(NC(=O)Nc4cccnc4)c(Cl)c3)c21", "%Inh": 0}, {"smiles": "O=C(c1ccc(-c2cc(-c3c[nH]nc3-c3ccccn3)ccn2)cc1)N1CCCC1", "note": "[GW792479]", "%Inh": 33}, {"smiles": "Nc1nc(-c2ccc3c(N)n[nH]c3c2)cc(N2CCC[C@@H](C(=O)Nc3ccccc3)C2)n1.O=C(O)C(F)(F)F.O=C(O)C(F)(F)F", "note": "[GSK2288359]", "%Inh": 0}, {"smiles": "Cl.Cl.c1ccc(-c2cc3ccncc3cc2OC2CCNCC2)cc1", "note": "[GSK1122999]", "%Inh": 66}, {"smiles": "Fc1ccc(-c2ncn(CCCNCc3ccccc3)c2-c2ccncc2)cc1", "%Inh": 11}, {"smiles": "CCn1c(-c2ccncc2)nc2cnccc21", "note": "[SB-735216]", "%Inh": 0}, {"smiles": "C[C@H]1CC[C@@H](C(=O)Nc2ccccc2)CN1c1cc(-c2ccc3c(N)n[nH]c3c2)nc(N)n1", "note": "[GSK2283293]", "%Inh": 0}, {"smiles": "NC(=O)c1sc(-n2cnc3ccccc32)cc1OCc1ccccc1F", "note": "[GSK1024306]", "%Inh": 0}, {"smiles": "Cl.Cn1ccc(-c2cccc(Nc3ccnc4cc(-c5nccs5)ccc34)c2)n1", "note": "[GW525701]", "%Inh": 0}, {"smiles": "FC(F)(F)c1cc(Nc2nccc(-c3c(-c4ccc(Cl)cc4)nn4ncccc34)n2)ccc1Cl", "note": "[GW829351]", "%Inh": 0}, {"smiles": "N#Cc1ccc(Oc2ccc(Nc3ncnc4cc[nH]c34)cc2Cl)cc1", "%Inh": 16}, {"smiles": "OCCOCCn1ccc2ncnc(Nc3ccc(Oc4cccc(Cl)c4)c(Cl)c3)c21", "%Inh": 0}, {"smiles": "Fc1cccc(COc2ccc(Nc3ncnc4nn5ccccc5c34)cc2Cl)c1", "note": "[GW689066]", "%Inh": 0}, {"smiles": "Nc1nc(-c2ccccn2)c(-c2ccnc3ccccc23)s1", "note": "[GW548057]", "%Inh": 13}, {"smiles": "CCCc1ccc(S(=O)(=O)NC2CCN(c3ccnc(Nc4ccc(OC)cc4)n3)C2)cc1", "note": "(stereo not drawn) [GSK1379737]", "%Inh": 0}, {"smiles": "Cc1ccc(O)cc1Nc1cc(C(F)(F)F)nc2ccc(-c3ccncc3)cc12", "note": "[GW630823]", "%Inh": 17}, {"smiles": "CNc1nccc(-c2c(-c3ccc(F)cc3)ncn2C2CCN(C)CC2)n1", "note": "[SB-222903]", "%Inh": 0}, {"smiles": "Nc1nc(-c2cccnc2)c(-c2ccnc3ccccc23)s1", "note": "[GW684083]", "%Inh": 0}, {"smiles": "O=C(Nc1ccccc1)Nc1ccc(Oc2ccc3nccn3n2)cc1", "%Inh": 1}, {"smiles": "CC(C)(C)c1ccc(-n2cnc3c(N)ncnc32)cc1", "note": "[SKF-97263]", "%Inh": 0}, {"smiles": "Cc1ccc(NC(=O)c2cccc(C#N)c2)cc1-c1ccc(C(=O)Nc2ccncc2)cc1", "note": "[GSK1398463]", "%Inh": 0}, {"smiles": "Cc1ccc(C)c(NC(=O)NCCNc2ccnc(Nc3ccc(F)cc3)n2)c1", "note": "[GSK1379878]", "%Inh": 0}, {"smiles": "Nc1nccc2scc(-c3ccc4c(c3)CCN4C(=O)Cc3cc(F)ccc3F)c12", "note": "[GSK2587663]", "%Inh": 2}]}]}
